Reference: PubChem BioAssay (Tox21)
Results filed as inconclusive are left out. Active and inactive are the calls of the source. Calls come from the whole dose curve; as a rule, active = well fitted activation curve with a large enough effect in the signal ratio in the repeat runs, with a control signal flat (not every such curve was filed as active); inconclusive = weak or mixed curves; inactive = flat fitted curve, though single readings scatter; the % refers to the signal ratio.

test: qHTS assay for small molecule activators of the heat shock response signaling pathway (AID 743210); details: HeLa HSE-bla reporter, beta-lactamase ratio, 5 h; series mostly up to 62.6 µM; activation: at the top concentration
Text: U.S. Tox21 Program National Center for Advancing Translational Sciences [NCATS] NIH Chemical Genomics Center [NCGC] U.S. Environmental Protection Agency [EPA] National Institutes of Environmental Health Sciences [NIEHS] National Toxicology Program [NTP] U.S. Food and Drug Administration [FDA] Tox21 Assay Overview: Various chemicals, environmental and physiological stress conditions may lead to the activation of heat shock response/ unfolded protein response (HSR/UPR). There are three heat shock transcription factors (HSFs) (HSF-1, -2, and -4) mediating transcriptional regulation of the human HSR. To identify the compounds that activate HSR signaling, HSE-bla HeLa cell line (Invitrogen, Carlsbad, CA, USA) containing a beta-lactamase reporter gene under the control of the heat shock response elements was used to screen the Tox21 10K compound library.
Tox21 Assay Protocol Summary: The CellSensor HSE-bla HeLa cells (Invitrogen, Carlsbad, CA, USA) were dispensed at 1500 cells/6uL/well into 1536-well black wall/clear bottom plates using a Multidrop combi (Thermo Fisher Scientific, Waltham, MA) dispenser. After the assay plates were incubated at 37 C and 5% CO2 overnight, 23 nL of compounds dissolved in DMSO, positive controls or DMSO only was transferred to the assay plate by a Pintool station (Kalypsys, San Diego, CA). The plates were incubated at 37 C for 5 h. After 1 uL of LiveBLAzerTM B/G FRET substrate was added using a Flying Reagent Dispenser (Beckman Coulter, Indianapolis, IN, USA), the plates were incubated at room temperature for 2.5 h, and fluorescence intensity was measured by an Envision plate reader (PerkinElmer, Shelton, CT).
% is set by controls: 0 for no effect and ±100 for the full control effect.

Row | Compound | activation | outcome
1 | C=C[Si](OC(=C)C)(OC(=C)C)OC(=C)C | -0.2% (inactive) | 
2 | CN(C)CCCSc1ccccc1NC(=O)/C=C/c1ccccc1 | 3.15% (inactive) | 
3 | NC(=O)Nc1ccccc1 | 0.179% (inactive) | 
4 | O=Cc1cccc([N+](=O)[O-])c1 | 0.748% (inactive) | 
5 | OC[C@]1(O)OC[C@@H](O)[C@H](O)[C@@H]1O |  | inactive
6 | CCOC(C)(C)C | -0.422% [at 81.1 µM] (inactive) | 
7 | Cc1ccc(=O)n(-c2ccccc2)c1 | -0.4% (inactive) | 
8 | C=C(C)C(=O)OCCCCCCCC(C)C | 0.199% [at 81.1 µM] (inactive) | 
9 | Cc1cnc(NS(=O)(=O)c2ccc(N)cc2)nc1 | 0.233% (inactive) | 
10 | COc1ccc2c(c1)c(CC(=O)OCC(=O)O)c(C)n2C(=O)c1ccc(Cl)cc1 | -0.25% (inactive) | 
11 | CCn1nc(C(=O)O)c(=O)c2cc3c(cc21)OCO3 | -0.15% (inactive) | 
12 | O=C[C@H](O)[C@@H](O)[C@H](O)[C@H](O)CO | 0.719% (inactive) | 
13 | CN(C(=O)c1c(O)c2ccccc2n(C)c1=O)c1ccccc1 | -1.85% (inactive) | 
14 | OCCOc1ccc(OCCO)cc1 | -0.199% [at 81.1 µM] (inactive) | 
15 | CCC(C)C1CCCCC1=O (stereo not given) | -0.886% (inactive) | 
16 | Brc1c(NC2=NCCN2)ccc2nccnc12 | -0.63% (inactive) | 
17 | CCS(=O)(=O)c1ccc(OC)c(C(=O)OC)c1 | -0.548% (inactive) | 
18 | CC(C)(O)C#CC(C)(C)O | -0.021% [at 81.1 µM] (inactive) | 
19 | Cc1c(NC(C)C)c(=O)n(-c2ccccc2)n1C | -0.475% (inactive) | 
20 | O=C(O)CNC(=O)c1ccc([N+](=O)[O-])cc1 | -0.347% (inactive) | 

Row | Compound | activation | outcome
21 | NC(=O)c1ccc(N)cc1 | -2.77% (inactive) | 
22 | CCCCOCCOCCOCc1cc2c(cc1CCC)OCO2 |  | inactive
23 | CN(C)CCCN1c2ccccc2CCc2ccc(Cl)cc21 |  | inactive
24 | N[C@H](C(=O)O)c1ccc(O)cc1 | 0.6% [at 29.1 µM] (inactive) | 
25 | CC(C)OC(=O)c1ccccc1 | -0.753% [at 81.1 µM] (inactive) | 
26 | CCN(CC)CCOCCOC(=O)C1(c2ccccc2)CCCC1 | -1.66% (inactive) | 
27 | Cc1nc2c([nH]1)c(=O)n(C)c(=O)n2Cc1ccco1 | -1.83% (inactive) | 
28 | CCCCCOC(=O)CCCCC | -0.889% (inactive) | 
29 | NS(=O)(=O)c1cc(C(=O)O)cc(N2CCCC2)c1Oc1ccccc1 | -1.87% (inactive) | 
30 | C[C@@H]1CCN(C(=O)[C@H](CCCN=C(N)N)NS(=O)(=O)c2cccc3c2NC[C@H](C)C3)[C@@H](C(=O)O)C1 | -0.265% (inactive) | 
31 | CN(C)CCCNCCCN(C)C | -1.09% (inactive) | 
32 | CCOC(=O)CCC(C)=O | -0.915% (inactive) | 
33 | CCc1nccnc1CC | -1.23% [at 29.1 µM] (inactive) | 
34 | Nc1nc2c(ncn2COC(CO)CO)c(=O)[nH]1 | 1.8% (inactive) | 
35 | COC(C)(C)CCCC(C)CC=O (stereo not given) | 0.772% (inactive) | 
36 | CCOc1ccc(C(=O)OCCN(CC)CC)cc1 | -0.516% (inactive) | 
37 | CCCCCCCCS(=O)(=O)Cl | -0.529% [at 81.1 µM] (inactive) | 
38 | C1CN(CCOCCN2CCOCC2)CCO1 | -0.713% (inactive) | 
39 | CN1CCCC1 | -1.26% (inactive) | 
40 | CC(=O)c1ccccc1O | -0.456% (inactive) | 
